This is an account of results in PubChem BioAssay (NCATS).

Common to all, as to test: qHTS profiling for inhibitors of Plasmodium falciparum proliferation (AID 504749); note: nearly all actives have a fitted effect of over 60% in size
Common to all, as to conditions: P. falciparum in erythrocytes, SYBR Green DNA, 72 h; series mostly up to 28.7 µM
(In general: In qHTS, concentration-response curves come from the screen itself.)

The test system of one experiment is CP335. The method in brief:
(§1)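 Three-day growth assay of blood-stage parasites in erythrocytes (0.3% parasitemia, 2.5% hematocrit) at 37 C, 5% CO2, quantified by SYBR Green DNA staining after overnight detergent lysis.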

Another experiment concerns DFO2036. The method in brief:
as §1

In the next experiment the test system is DIV14. In a few lines: as §1
Another experiment deals with DIV17. In a few lines:
as §1

The subject of another experiment is DIV30. The method in brief: as §1
The next experiment relates to Dd2. In a few lines: as §1
The subject of the next experiment is ECU. The method in brief:
as §1

Another experiment concerns FAB9. In a few lines: as §1
The test system of the next experiment is GB4. The method in brief: as §1
The test system of a further experiment is HB3. The method in brief:
as §1

Results filed as inconclusive are left out. Calls of active or inactive are those of the source. Calls come from the whole dose curve; as a rule, active = well fitted inhibition curve with a large enough effect; inconclusive = small, poorly fitted or top-dose-only effect; inactive = flat fitted curve, though single readings scatter.
Potency is the fitted concentration of half-maximal effect.

As for `CC(CNC(=O)c1cccnc1)NC(=O)c1cccnc1` (stereo not drawn), the Potency result in the experiment on CP335, with DFO2036, in the experiment on DIV14, in the experiment with DIV17, in the experiment with DIV30 and in the experiment on Dd2 was “inactive” throughout. The Potency result in the experiment on ECU, in the experiment on FAB9, in the experiment on GB4 and in the experiment with HB3 was “inactive” in each case.

Take `C=C1C(CCl)(CCl)C2(Cl)C(Cl)C(Cl)C1(Cl)C2(Cl)Cl` (stereo not drawn): the Potency in the experiment with CP335 is 3.01 µM (active); in the experiment on DFO2036, 2 µM (active); in the experiment on DIV14, 1.69 µM (active); in the experiment on DIV17, 1.9 µM (active); in the experiment on DIV30, 1.69 µM (active); in the experiment with Dd2 it was 2.24 µM (active). Moreover, the Potency in the experiment with ECU is 2 µM (active); in the experiment with FAB9 it was 3.55 µM (active); in the experiment on GB4, 2.13 µM (active); with HB3 it was 2.51 µM (active).

On to `CN1CCC(OC(=O)C(Oc2ccc(Cl)cc2)Oc2ccc(Cl)cc2)CC1`, for which the Potency result with CP335, with DFO2036, with DIV14, in the experiment with DIV17, with DIV30 and with Dd2 was “inactive” throughout. The Potency entry in the experiment on ECU, in the experiment on FAB9, in the experiment on GB4 and with HB3 was “inactive” in each case.

With `CCC(Cc1c(I)cc(I)c(O)c1I)C(=O)O` (stereo not drawn), the Potency result in the experiment with CP335, in the experiment with DFO2036, in the experiment with DIV14, in the experiment on DIV17, in the experiment on DIV30 and with Dd2 was “inactive” in each case. Moreover, the Potency entry in the experiment with ECU, with FAB9, in the experiment on GB4 and in the experiment on HB3 was “inactive” throughout.

Turning to `C[C@H](CCCC(C)(C)O)[C@H]1CC[C@H]2[C@@H]3CC=C4C[C@@H](O)CC[C@]4(C)[C@H]3CC[C@]12C`, the Potency entry with CP335, in the experiment with DFO2036, in the experiment with DIV14, in the experiment with DIV17, in the experiment with DIV30 and in the experiment on ECU was “inactive” throughout. Moreover, the Potency entry with FAB9 and in the experiment with GB4 was “inactive” throughout. Moreover, the Potency in the experiment with Dd2 is 15.8 µM (active).

Consider `CCCc1ccc(C(=O)O)cc1`, for which the Potency entry in the experiment on CP335, in the experiment with DFO2036, in the experiment with DIV14, with DIV17, with DIV30 and in the experiment on Dd2 was “inactive” throughout. Further, the Potency entry in the experiment with ECU, in the experiment with FAB9, in the experiment with GB4 and with HB3 was “inactive” in each case.

For `CN1C(=O)OC(C)(C)C1=O`, the Potency entry with CP335, in the experiment with DFO2036, with DIV14, in the experiment on DIV17, in the experiment on DIV30 and with Dd2 was “inactive” in each case. For the same molecule, the Potency entry in the experiment with ECU, in the experiment on FAB9, in the experiment on GB4 and with HB3 was “inactive” each time.

Regarding `CCOC(=S)SSC(=S)OCC`, the Potency entry with CP335, with DFO2036, in the experiment on DIV14, with DIV17, with DIV30 and with Dd2 was “inactive” each time. Besides, the Potency result in the experiment on ECU, with FAB9, with GB4 and in the experiment with HB3 was “inactive” in each case.

For `CC(=O)Oc1cccc2c1C(=O)c1c(OC(C)=O)cc(C(=O)O)cc1C2=O`, the Potency result in the experiment with CP335, in the experiment on DFO2036, in the experiment with DIV14, in the experiment on DIV17, with DIV30 and with Dd2 was “inactive” each time. Besides, the Potency entry in the experiment on ECU, in the experiment with FAB9, in the experiment with GB4 and with HB3 was “inactive” throughout.

As to `CN1C(=O)C[C@@H](C(=O)N[C@@H](Cc2cnc[nH]2)C(=O)N2CCC[C@H]2C(N)=O)NC1=O`, the Potency result in the experiment on CP335, with DFO2036, in the experiment with DIV14, in the experiment with DIV17, with DIV30 and with Dd2 was “inactive” in each case. For the same molecule, the Potency result in the experiment on ECU, with FAB9, in the experiment on GB4 and with HB3 was “inactive” in each case.

For `[O]=[Bi][O]C(=O)[O][Bi]=[O]`, the Potency result with CP335, with DFO2036, in the experiment with DIV14, in the experiment with DIV17, in the experiment with DIV30 and with Dd2 was “inactive” in each case. Besides, the Potency result with ECU, in the experiment with FAB9, in the experiment on GB4 and with HB3 was “inactive” throughout.

In the case of `NC(=O)[C@H]1O[C@@H](O)[C@H](O)[C@@H](O)[C@@H]1O`, the Potency result in the experiment with CP335, in the experiment with DFO2036, with DIV14, in the experiment with DIV17, with DIV30 and with Dd2 was “inactive” in each case. Also, the Potency entry in the experiment on ECU, in the experiment with FAB9, in the experiment on GB4 and in the experiment with HB3 was “inactive” throughout.

`CCCCCCCCCC(=O)NO`: the Potency result with CP335, in the experiment with DFO2036, with DIV14, with DIV17, in the experiment on DIV30 and in the experiment on Dd2 was “inactive” in each case. Moreover, the Potency result in the experiment with ECU, in the experiment with FAB9, in the experiment on GB4 and with HB3 was “inactive” throughout.

Take `CC(C)O`: the Potency result in the experiment on CP335, with DFO2036, with DIV14, in the experiment with DIV17, in the experiment with DIV30 and in the experiment on Dd2 was “inactive” throughout. For the same molecule, the Potency result with ECU, in the experiment on FAB9, in the experiment with GB4 and in the experiment on HB3 was “inactive” in each case.

With `CCOC(C)OCC`, the Potency entry with CP335, in the experiment with DFO2036, in the experiment on DIV14, in the experiment with DIV17, with DIV30 and in the experiment on Dd2 was “inactive” throughout. Further, the Potency result in the experiment on ECU, in the experiment on FAB9, in the experiment with GB4 and with HB3 was “inactive” in each case.

In the case of `c1ccc2c(c1)Sc1ccccc1N2CCN1CCCC1`, the Potency with CP335 was 9.53 µM (active); in the experiment on DFO2036, 10 µM (active); with DIV14 it was 6.01 µM (active); in the experiment on DIV17, 6.75 µM (active); in the experiment on DIV30, 12 µM (active); in the experiment with Dd2 it was 5.62 µM (active). Further, the Potency in the experiment with ECU was 10 µM (active); with GB4, 7.57 µM (active). Also, in the experiment with FAB9, the Potency result is “inactive”.

`Cc1ncc[nH]1`: the Potency result in the experiment on CP335, in the experiment with DFO2036, in the experiment on DIV14, in the experiment on DIV17, in the experiment with DIV30 and in the experiment with Dd2 was “inactive” throughout. Further, the Potency result with ECU, in the experiment on FAB9, in the experiment on GB4 and with HB3 was “inactive” in each case.

In the case of `CC1CC(O)CC(C)(C)C1` (stereo not drawn), the Potency entry in the experiment on CP335, in the experiment with DFO2036, in the experiment on DIV14, in the experiment on DIV17, with DIV30 and in the experiment on Dd2 was “inactive” throughout. For the same molecule, the Potency result in the experiment on ECU, with FAB9, in the experiment with GB4 and in the experiment on HB3 was “inactive” each time.

Take `NCC(O)CC(=O)O` (stereo not drawn): the Potency entry in the experiment with CP335, in the experiment on DFO2036, with DIV14, with DIV17, in the experiment on DIV30 and with Dd2 was “inactive” throughout. In addition, the Potency result with ECU, in the experiment on FAB9, in the experiment on GB4 and in the experiment on HB3 was “inactive” throughout.

Regarding `O=C1NCCN1c1ncc([N+](=O)[O-])s1`, the Potency result in the experiment with CP335, in the experiment on DFO2036, in the experiment with DIV14, in the experiment on DIV17, with DIV30 and in the experiment with Dd2 was “inactive” each time. The Potency result in the experiment on ECU, in the experiment with FAB9, with GB4 and in the experiment with HB3 was “inactive” each time.

On to `CC(C)[C@@H](N)C(=O)O`, for which the Potency result in the experiment on CP335, in the experiment on DFO2036, in the experiment on DIV14, with DIV17, in the experiment on DIV30 and with Dd2 was “inactive” in each case. The Potency result in the experiment on ECU, with FAB9, in the experiment on GB4 and in the experiment on HB3 was “inactive” each time.

For `CCCCCCCCCCCCCC(=O)OCC(COP(=O)([O-])OCC[N+](C)(C)C)OC(=O)CCCCCCCCCCCCC` (stereo not drawn), the Potency result in the experiment with CP335, in the experiment on DFO2036, in the experiment on DIV14, with DIV17, with DIV30 and with Dd2 was “inactive” throughout. The Potency result with ECU, in the experiment on FAB9, with GB4 and in the experiment on HB3 was “inactive” each time.

On to `CO`, for which the Potency result in the experiment on CP335, in the experiment with DFO2036, with DIV14, in the experiment with DIV17, in the experiment on DIV30 and with Dd2 was “inactive” throughout. The Potency entry in the experiment on ECU, in the experiment on FAB9, in the experiment with GB4 and in the experiment on HB3 was “inactive” in each case.

Take `O=c1[nH]c(=O)n([C@H]2C[C@H](O)[C@@H](CO)O2)cc1/C=C/Br`: the Potency entry with CP335, in the experiment on DFO2036, in the experiment with DIV14, in the experiment with DIV17, with DIV30 and in the experiment on Dd2 was “inactive” each time. Further, the Potency result with ECU, in the experiment with FAB9, with GB4 and in the experiment with HB3 was “inactive” throughout.
